# Reference: the supplement of paper PMC10849652
# Targets with a hit are over-represented here; the source holds about 7,900 in all. About 0.6% of all pairs of compound and target were hits. Values without a mark were called inactive.
# What was measured:
# Assay in all cases: log2 fold change, soluble protein after heating vs DMSO (PISA); higher = thermal stabilisation; K562 cells, 10 uM, 30 min; active = over 0.2 and 3.5 SD of the protein, either way, in both replicates (recomputed)
# [1] = compound: CC1=C(C=C(C=C1)NC(=O)C2=CC(=CC=C2)C(C)(C)C#N)NC3=CC4=C(C=C3)N=CN(C4=O)C
# In short: (§1)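 K562 cells (2×10^6 cells/mL) were treated with 10 μM compound for 30 min, and aliquots were heated for 3 min over 48°C-58°C. Pooled aliquots were extracted in PBS with 0.5% NP-40 at 4°C, and the supernatant after 21,000xg for 90 min was measured by TMTpro 16plex LC-MS/MS with channel sums equalised. Reported thermal stability, relative to control samples and from duplicates, is a log2 fold change.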
# [2] = compound: CC1=C(C=C(C=C1)NC(=O)C2=CC(=CC=C2)N(C)C)NC(=O)C3=CC=C(C=C3)O
# In short: as §1
# [3] = compound: CC1=CC=C(C=C1)SC2=C3C=C(SC3=CN=C2)C(=O)N
# In short: as §1
# [4] = compound: CC1=NC(=CC=C1)C2=C(N=C(N2)C(C)(C)C)C3=CC4=NC=CN=C4C=C3
# In short: as §1
# Nexturastat A = compound: CCCCN(Cc1ccc(C(=O)NO)cc1)C(=O)Nc1ccccc1 [Nexturastat A]
# In short: as §1
# vemurafenib = compound: CCCS(=O)(=O)Nc1ccc(F)c(C(=O)c2c[nH]c3ncc(-c4ccc(Cl)cc4)cc23)c1F [vemurafenib]
# In short: as §1
# [5] = compound: CCCS(=O)(=O)Nc1ccc(F)c(C(=O)c2c[nH]c3ncc(Cl)cc23)c1F
# In short: as §1
# [6] = compound: CCCc1cc(C)[nH]c(=O)c1CNC(=O)c1cc(-c2ccnc(N3CCN(C)CC3)c2)cc2c1cnn2C(C)C
# In short: as §1
# givinostat = compound: CCN(CC)Cc1ccc2cc(COC(=O)Nc3ccc(C(=O)NO)cc3)ccc2c1 [givinostat]
# In short: as §1
# barasertib = compound: CCN(CCCOc1ccc2c(Nc3cc(CC(=O)Nc4cccc(F)c4)[nH]n3)ncnc2c1)CCOP(=O)(O)O [barasertib]
# In short: as §1
# [7] = compound: CC[C@@H]1C(=O)N(C)c2cnc(Nc3ccc(C(=O)NC4CCN(C)CC4)cc3OC)nc2N1C1CCCC1
# In short: as §1
# volasertib = compound: CC[C@@H]1C(=O)N(C)c2cnc(Nc3ccc(C(=O)N[C@H]4CC[C@H](N5CCN(CC6CC6)CC5)CC4)cc3OC)nc2N1C(C)C [volasertib]
# In short: as §1
# [8] = compound: CC[C@H](C)N1C=C(C2=C(C=C(C=C21)C3=CN=C(C=C3)N4CCNCC4)C(=O)NCC5=C(C=C(NC5=O)C)C)C
# In short: as §1
# epoxomicin = compound: CC[C@H](C)[C@@H](C(=O)N[C@@H]([C@@H](C)O)C(=O)N[C@@H](CC(C)C)C(=O)[C@]1(CO1)C)NC(=O)[C@H]([C@@H](C)CC)N(C)C(=O)C [epoxomicin]
# In short: as §1
# [9] = compound: CCn1c(C(=O)N(C2CC2)C2CC2)cc2c3c(ncn3C)c(Nc3cc(C)n(C)n3)nc21
# In short: as §1
# [10] = compound: CCn1cc(-c2ccnc3[nH]c(-c4cccc(CN(C)C)c4)cc23)c(-c2ccc(NC(=O)N(C)C)cc2)n1
# In short: as §1
# [11] = compound: CN(C)CC(=O)Nc1ccc2[nH]c(=O)c3ccccc3c2c1
# In short: as §1
# rosiglitazone = compound: CN(CCOC1=CC=C(C=C1)C[C@H]2C(=O)NC(=O)S2)C3=CC=CC=N3 (racemic) [rosiglitazone]
# In short: as §1
# [12] = compound: CN1C2=C(C3=C1C(=O)N(N=C3)CC4=CC(=CC=C4)N)SC(=C2)S(=O)C
# In short: as §1
# [13] = compound: CN1CCC(CNc2ccc3ncc(-c4cccc(OC(F)(F)F)c4)n3n2)CC1
# In short: as §1
# UniProt Q8NAV1, sequence (Q8NAV1 whole entry, looked up): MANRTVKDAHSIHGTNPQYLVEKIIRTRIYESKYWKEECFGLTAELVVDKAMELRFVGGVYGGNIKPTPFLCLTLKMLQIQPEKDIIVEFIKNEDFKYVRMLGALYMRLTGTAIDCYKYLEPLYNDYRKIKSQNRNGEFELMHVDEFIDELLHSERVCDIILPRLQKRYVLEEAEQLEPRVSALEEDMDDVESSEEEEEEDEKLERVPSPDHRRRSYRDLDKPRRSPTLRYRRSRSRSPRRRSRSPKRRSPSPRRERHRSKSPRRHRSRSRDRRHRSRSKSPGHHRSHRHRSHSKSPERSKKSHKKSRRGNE
# UniProt Q9BRX2, sequence (Q9BRX2 whole entry, looked up): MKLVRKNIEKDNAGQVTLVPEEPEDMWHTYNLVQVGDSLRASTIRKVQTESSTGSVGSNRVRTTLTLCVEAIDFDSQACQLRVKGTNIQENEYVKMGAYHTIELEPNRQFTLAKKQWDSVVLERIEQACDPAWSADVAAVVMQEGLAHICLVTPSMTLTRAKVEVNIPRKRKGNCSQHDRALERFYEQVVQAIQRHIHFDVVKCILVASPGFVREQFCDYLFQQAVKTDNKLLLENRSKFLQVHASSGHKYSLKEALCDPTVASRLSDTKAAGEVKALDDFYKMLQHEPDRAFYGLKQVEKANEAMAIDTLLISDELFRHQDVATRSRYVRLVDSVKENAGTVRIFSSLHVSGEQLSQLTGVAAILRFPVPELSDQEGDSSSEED
# UniProt P17980, sequence (P17980 whole entry, looked up): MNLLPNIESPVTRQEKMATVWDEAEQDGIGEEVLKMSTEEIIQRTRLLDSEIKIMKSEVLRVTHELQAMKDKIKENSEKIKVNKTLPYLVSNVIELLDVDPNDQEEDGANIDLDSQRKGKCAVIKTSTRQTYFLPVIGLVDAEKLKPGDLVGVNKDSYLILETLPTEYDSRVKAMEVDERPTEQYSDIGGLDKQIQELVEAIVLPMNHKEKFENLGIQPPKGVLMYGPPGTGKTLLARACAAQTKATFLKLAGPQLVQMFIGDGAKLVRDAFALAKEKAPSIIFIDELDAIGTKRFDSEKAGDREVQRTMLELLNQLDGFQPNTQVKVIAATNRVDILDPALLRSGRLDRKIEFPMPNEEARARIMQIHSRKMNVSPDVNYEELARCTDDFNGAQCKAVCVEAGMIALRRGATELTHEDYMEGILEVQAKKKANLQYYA
# UniProt Q13200, sequence (Q13200 whole entry, looked up): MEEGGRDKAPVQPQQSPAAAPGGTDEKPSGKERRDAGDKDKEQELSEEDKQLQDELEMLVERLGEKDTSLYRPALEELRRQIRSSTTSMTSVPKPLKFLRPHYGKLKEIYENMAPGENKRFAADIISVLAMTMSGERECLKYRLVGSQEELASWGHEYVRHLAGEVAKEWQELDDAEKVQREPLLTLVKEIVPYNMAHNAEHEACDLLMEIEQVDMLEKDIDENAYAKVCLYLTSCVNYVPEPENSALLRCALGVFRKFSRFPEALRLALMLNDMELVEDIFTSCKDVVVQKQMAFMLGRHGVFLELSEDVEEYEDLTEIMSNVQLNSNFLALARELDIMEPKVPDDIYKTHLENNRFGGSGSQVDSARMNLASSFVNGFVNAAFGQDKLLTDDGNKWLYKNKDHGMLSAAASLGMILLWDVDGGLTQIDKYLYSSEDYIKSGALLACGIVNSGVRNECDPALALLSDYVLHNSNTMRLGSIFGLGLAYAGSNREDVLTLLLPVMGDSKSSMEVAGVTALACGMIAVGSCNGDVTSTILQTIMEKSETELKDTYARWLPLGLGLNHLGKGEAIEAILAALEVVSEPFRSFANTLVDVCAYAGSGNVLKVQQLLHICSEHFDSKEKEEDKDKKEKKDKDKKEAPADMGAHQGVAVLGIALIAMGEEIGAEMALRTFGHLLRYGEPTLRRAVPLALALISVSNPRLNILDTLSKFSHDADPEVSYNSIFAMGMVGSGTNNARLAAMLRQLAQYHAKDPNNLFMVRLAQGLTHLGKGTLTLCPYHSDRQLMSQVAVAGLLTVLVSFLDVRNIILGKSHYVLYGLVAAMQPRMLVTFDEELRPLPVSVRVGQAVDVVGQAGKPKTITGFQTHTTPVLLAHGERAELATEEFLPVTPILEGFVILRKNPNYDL
# UniProt P49585, sequence (P49585 whole entry, looked up): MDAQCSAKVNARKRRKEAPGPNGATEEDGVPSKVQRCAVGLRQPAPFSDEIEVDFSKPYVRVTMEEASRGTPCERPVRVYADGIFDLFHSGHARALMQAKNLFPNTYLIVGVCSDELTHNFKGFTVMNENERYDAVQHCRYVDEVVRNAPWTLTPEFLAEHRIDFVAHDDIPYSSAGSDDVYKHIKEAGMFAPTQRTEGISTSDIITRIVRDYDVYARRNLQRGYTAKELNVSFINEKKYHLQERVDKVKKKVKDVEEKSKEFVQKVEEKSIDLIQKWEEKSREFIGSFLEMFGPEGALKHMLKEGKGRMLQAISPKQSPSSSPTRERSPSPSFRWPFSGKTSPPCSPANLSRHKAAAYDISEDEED
# UniProt O00408, sequence (O00408 whole entry, looked up): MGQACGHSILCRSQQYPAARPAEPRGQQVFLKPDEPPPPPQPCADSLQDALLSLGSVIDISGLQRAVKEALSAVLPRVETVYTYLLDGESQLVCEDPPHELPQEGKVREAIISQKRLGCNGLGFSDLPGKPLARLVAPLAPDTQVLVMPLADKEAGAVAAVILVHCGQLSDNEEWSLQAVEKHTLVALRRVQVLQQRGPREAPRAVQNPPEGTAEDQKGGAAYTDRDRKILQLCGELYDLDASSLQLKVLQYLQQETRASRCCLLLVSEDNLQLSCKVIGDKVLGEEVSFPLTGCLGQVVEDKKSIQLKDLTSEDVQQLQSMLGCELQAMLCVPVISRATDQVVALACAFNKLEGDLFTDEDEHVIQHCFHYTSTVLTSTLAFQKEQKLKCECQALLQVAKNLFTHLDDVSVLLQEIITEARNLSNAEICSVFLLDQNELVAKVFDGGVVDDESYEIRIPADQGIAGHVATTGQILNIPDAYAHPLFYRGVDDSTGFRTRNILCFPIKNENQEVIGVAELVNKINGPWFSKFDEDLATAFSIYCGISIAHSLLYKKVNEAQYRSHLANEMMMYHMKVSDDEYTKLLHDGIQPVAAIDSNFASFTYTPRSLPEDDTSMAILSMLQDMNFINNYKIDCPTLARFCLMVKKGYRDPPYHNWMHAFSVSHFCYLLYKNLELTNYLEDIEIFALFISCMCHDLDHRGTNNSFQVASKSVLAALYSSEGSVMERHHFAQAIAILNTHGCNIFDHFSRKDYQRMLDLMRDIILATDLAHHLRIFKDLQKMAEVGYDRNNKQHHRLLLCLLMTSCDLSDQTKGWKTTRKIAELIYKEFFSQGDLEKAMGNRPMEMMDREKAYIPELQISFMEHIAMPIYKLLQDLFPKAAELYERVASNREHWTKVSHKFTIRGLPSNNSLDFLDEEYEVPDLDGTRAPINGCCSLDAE
# UniProt P35227, sequence (P35227 whole entry, looked up): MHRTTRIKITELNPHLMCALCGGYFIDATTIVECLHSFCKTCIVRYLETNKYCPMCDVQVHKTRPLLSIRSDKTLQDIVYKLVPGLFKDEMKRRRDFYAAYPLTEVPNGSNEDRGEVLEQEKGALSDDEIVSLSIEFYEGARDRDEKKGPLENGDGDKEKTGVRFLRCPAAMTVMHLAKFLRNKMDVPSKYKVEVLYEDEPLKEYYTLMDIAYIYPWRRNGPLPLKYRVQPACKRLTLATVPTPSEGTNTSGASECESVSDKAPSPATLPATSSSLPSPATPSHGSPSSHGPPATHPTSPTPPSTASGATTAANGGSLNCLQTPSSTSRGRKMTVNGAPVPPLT
# UniProt P28340, sequence (P28340 whole entry, looked up): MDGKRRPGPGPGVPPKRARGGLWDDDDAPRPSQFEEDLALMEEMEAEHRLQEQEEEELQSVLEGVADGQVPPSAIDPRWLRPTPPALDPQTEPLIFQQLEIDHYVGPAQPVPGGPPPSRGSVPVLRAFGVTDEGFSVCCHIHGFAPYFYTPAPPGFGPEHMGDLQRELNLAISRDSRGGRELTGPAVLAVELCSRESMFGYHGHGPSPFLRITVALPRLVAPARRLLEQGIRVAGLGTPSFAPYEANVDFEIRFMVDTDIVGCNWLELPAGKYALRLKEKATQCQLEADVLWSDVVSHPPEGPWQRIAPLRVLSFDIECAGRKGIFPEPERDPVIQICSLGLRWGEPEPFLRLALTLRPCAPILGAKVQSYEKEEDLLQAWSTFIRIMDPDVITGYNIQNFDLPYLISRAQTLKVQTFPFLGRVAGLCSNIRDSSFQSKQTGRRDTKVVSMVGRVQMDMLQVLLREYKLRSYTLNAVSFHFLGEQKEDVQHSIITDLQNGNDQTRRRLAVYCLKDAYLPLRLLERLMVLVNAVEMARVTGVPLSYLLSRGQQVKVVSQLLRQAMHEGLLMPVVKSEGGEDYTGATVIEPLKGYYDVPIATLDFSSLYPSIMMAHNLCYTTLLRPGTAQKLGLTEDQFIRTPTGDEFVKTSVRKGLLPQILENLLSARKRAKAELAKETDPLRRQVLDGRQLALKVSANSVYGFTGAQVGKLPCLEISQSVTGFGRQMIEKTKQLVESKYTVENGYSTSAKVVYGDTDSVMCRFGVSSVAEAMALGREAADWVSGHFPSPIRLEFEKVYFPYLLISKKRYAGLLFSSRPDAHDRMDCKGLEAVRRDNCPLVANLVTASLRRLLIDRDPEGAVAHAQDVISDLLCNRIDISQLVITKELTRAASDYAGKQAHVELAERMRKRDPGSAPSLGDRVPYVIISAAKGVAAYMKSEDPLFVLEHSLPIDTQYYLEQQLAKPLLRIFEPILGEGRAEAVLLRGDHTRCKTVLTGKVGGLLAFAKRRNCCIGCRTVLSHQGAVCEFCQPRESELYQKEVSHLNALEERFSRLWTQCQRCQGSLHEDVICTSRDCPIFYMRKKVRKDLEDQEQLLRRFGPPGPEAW
# UniProt Q7RTV0, sequence (Q7RTV0 whole entry, looked up): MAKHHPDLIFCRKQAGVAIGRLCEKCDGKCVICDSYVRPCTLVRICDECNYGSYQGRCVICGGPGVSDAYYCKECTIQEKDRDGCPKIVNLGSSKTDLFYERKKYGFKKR
Target,log2 fold change [1],log2 fold change [2],log2 fold change [3],log2 fold change [4],log2 fold change (Nexturastat A),log2 fold change (vemurafenib),log2 fold change [5],log2 fold change [6],log2 fold change (givinostat),log2 fold change (barasertib),log2 fold change [7],log2 fold change (volasertib),log2 fold change [8],log2 fold change (epoxomicin),log2 fold change [9],log2 fold change [10],log2 fold change [11],log2 fold change (rosiglitazone),log2 fold change [12],log2 fold change [13]
PSMC3 (UniProt P17980),0.013,0.02,-0.024,-0.051,0.034,-0.063,-0.055,0.002,-0.034,-0.059,0.032,0.179,-0.021,-0.319 (active),-0.028,0.079,-0.031,-0.038,0.021,0.018
PUM1 isoform 3 (UniProt Q14671),-0.011,0.01,0.011,0.042,0.06,0.02,0.05,0.002,-0.03,0.011,-0.075,-0.302 (active),0.036,0.023,-0.007,-0.018,0.015,0.033,0.044,-0.123
PCGF2 (UniProt P35227),-0.043,-0.058,-0.056,0.033,-0.01,0,-0.033,0.056,0.046,0.113,-0.131,-0.089,0.012,-0.005,-0.054,-0.02,-0.03,0.028,-0.071,-0.282 (active)
PRPF38A (UniProt Q8NAV1),0.005,-0.023,-0.058,0.017,0.019,-0.118,-0.089,0.065,0.005,-0.024,-0.029,-0.016,0,0.048,-0.011,0.031,0.051,0.031,-0.037,-0.081
PPP1R35 (UniProt Q8TAP8),-0.011,0.065,0.025,0.034,-0.009,-0.049,0.008,-0.027,0.112,-0.074,0.062,0.101,-0.062,0.062,0.009,0.007,-0.004,0.035,0.027,-0.032
POLR2I (UniProt P36954),-0.063,-0.011,-0.015,0.001,0.055,-0.086,-0.081,-0.057,-0.151,0.085,0.209,0.232,0.055,0.007,0.017,-0.208,-0.107,-0.107,-0.009,0.202
PDE2A (UniProt O00408),-0.041,0.007,0.041,-0.019,-0.054,0.013,0.036,-0.012,-0.043,0.011,-0.031,-0.107,0.016,-0.087,0.061,-0.082,0.027,-0.004,0,-0.091
PPIL4 (UniProt Q8WUA2),0.006,-0.02,-0.06,-0.007,0.145,0.001,0,0.04,0.045,0,-0.024,-0.253 (active),0.043,0.011,-0.051,0.047,0.007,-0.03,0.022,-0.098
PRKCD (UniProt Q05655),-0.015,-0.025,-0.012,-0.016,-0.032,0.015,0.013,-0.045,-0.021,0.023,0.036,-0.073,0.031,-0.003,0.005,-0.067,-0.009,0.062,-0.05,-0.159
PRKAG1 isoform 3 (UniProt P54619),-0.042,-0.006,0.007,0.037,-0.01,0.026,0.002,-0.026,0.014,0.013,-0.018,-0.207,0.048,-0.024,0.002,-0.033,-0.015,0.033,-0.009,-0.299 (active)
PPP2R5C isoform 4 (UniProt Q13362),-0.016,0.004,0.014,-0.064,0.016,0.074,-0.004,-0.027,-0.001,0.057,-0.069,-0.127,0.042,0.19,0.018,-0.099,-0.048,0.052,-0.003,-0.11
PSMD2 (UniProt Q13200),0.005,0.012,-0.025,-0.064,0.024,-0.091,-0.014,0.136,-0.048,-0.057,0.049,0.089,-0.009,-0.365 (active),0.011,0.07,-0.04,-0.024,0.021,0.055
PHF5A (UniProt Q7RTV0),-0.019,-0.046,-0.023,-0.012,-0.017,-0.075,-0.064,0.021,-0.075,-0.032,0.013,0.065,-0.061,0.051,0.014,0.087,-0.063,-0.062,-0.017,0.017
PCYT1A (UniProt P49585),-0.049,-0.038,-0.045,0.035,-0.034,0.052,0.043,-0.092,-0.024,0.044,-0.219,-0.332 (active),0.042,0.028,-0.029,-0.019,0.017,0.008,-0.022,-0.111
POLD1 (UniProt P28340),-0.083,-0.028,0.018,0.022,0.02,0.033,0.071,0.006,0.021,0.005,-0.061,-0.239 (active),0.053,0.123,0,-0.005,0.027,-0.029,-0.03,-0.171
PELO (UniProt Q9BRX2),-0.005,-0.051,0.042,-0.039,0.161,-0.13,0.007,0.055,0.192,0.045,-0.017,-0.387,0.09,-0.058,-0.068,0.007,-0.017,0.085,0.138,-0.312
